Among the data in PubChem BioAssay (NCI) are growth values, retold here.

What all share (assay): NCI-60 one-dose screen, 48 h (100 = growth as untreated, 0 = no growth, -100 = all killed)
Settings in all cases: 10 µM unless noted

The test system of assay [1] is NCI-H23 lung.
The test system of assay [2] is NCI-H322M lung.
In assay [3] the test system is HOP-62 NSCLC.
The subject of assay [4] is NCI-H460 lung.
The test system of assay [5] is HOP-92 NSCLC.
Assay [6] deals with NCI-H522 lung.
In assay [7] the test system is A549/ATCC NSCLC.
Assay [8] deals with 786-0 renal.
Assay [9] concerns COLO 205 colon.
Assay [10] relates to DU-145 prostate.
Assay [11] concerns K-562 leukemia.
Assay [12] relates to MALME-3M melanoma.
Assay [13] deals with MDA-MB-231 breast.
In assay [14] the test system is RXF 393 renal.
Assay [15] relates to SF-268 CNS.
For assay [16], the system named is SF-295 CNS.
The test system of assay [17] is SF-539 CNS.
The test system of assay [18] is M14 melanoma.
The subject of assay [19] is UACC-257 melanoma.

Compounds without any hit were thinned out: in the full panel of roughly 83,000, 20% have a hit.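 The endpoint reported here, percent growth, reads 100 for growth as untreated, 0 for no net growth and -100 for all cells dead.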 A number with no mark means an inactive call. Calls of active or inactive are those of the source. The calls were made as follows: active = growth percent below 10; inactive = the rest.

For `Oc1ccc(CCC2CCCC(CCc3ccc(OCCF)cc3)N2)cc1` (centres undefined), the growth in assay [1] is 87.3%; in [2], 106%; in assay [3], 95.6%; in [4], 102%; in assay [5] it was 75.3%; in assay [6], 95.3%. Also, the growth in [7] was 91%; in [8] it was 95.9%; in assay [9], 97.2%; in [10], 109%; in [11], 66%; in assay [12] it was 117%. Moreover, the growth is 88.9% in [13]; 84.7% in [14]; 99.1% in [15]; 96.4% in assay [16]; 104% in assay [17]; 90.4% in assay [18].

Turning to `COc1ccc2c(c1)C(Br)=C(CCO)C2c1ccccc1` (centres undefined), the growth in assay [1] is 95%; in assay [3] it was 22.1%; in assay [4], 9.69% (active); in [5] it was 35.5%; in assay [6], 96.8%; in [7] it was 25.1%. Moreover, the growth in assay [8] was 85.4%; in [9], 48.2%; in assay [10] it was -10.3% (active); in assay [11] it was 122%; in [12], 90.6%; in assay [13], 56.3%. The growth was 20% in assay [14]; 84.3% in [15]; 1.56% (active) in assay [16]; 63.7% in [17]; 77.6% in [19]; 89% in assay [18].

On to `O=C(CCCCCn1c2ccccc2c2c3c(c4c5ccccc5[nH]c4c21)C(=O)N(O)C3=O)N1CCOCC1`, for which the growth in assay [1] is 52%; in assay [2], 74.4%; in [3] it was 11.6%; in assay [4], 35.8%; in [5], 89.8%; in assay [6], 9.19% (active). In addition, the growth in [7] was 91.4%; in [8], 80.3%; in [9] it was 62%; in assay [10], 69.6%; in assay [11], 33.6%; in assay [12], 113%. Moreover, the growth in assay [13] was 48.2%; in assay [14] it was 56%; in [15] it was 47.4%; in assay [16], 28.5%; in [17], 35.6%; in assay [18], 38.6%.

As for `COc1cnc2c(c1)C(=O)c1c-2n(CCCN2CCN(CCO)CC2)c(=O)c2cc([N+](=O)[O-])ccc12`, the growth in [1] was -40.2% (active); in assay [2] it was -20.4% (active); in assay [3] it was 39.8%; in [4], -75.7% (active); in [5], 76.9%; in assay [6] it was 38.3%. Also, the growth in [7] is -88.9% (active); in assay [8], -85.4% (active); in assay [9] it was 62%; in [10] it was 43.3%; in assay [11], -26.6% (active); in assay [13], -35.8% (active). The growth in assay [14] was 74.3%; in [15] it was 31%; in assay [16] it was 29.2%; in [17], 57.5%; in assay [18], 18.2%.

For the compound `Cc1nn(-c2ccc(Br)cc2)c2nc3[nH]c(=O)[nH]c(=O)c3nc12`, the growth was 99% in [1]; 119% in assay [2]; 120% in [3]; 108% in assay [4]; 110% in assay [5]; 98.1% in assay [6]. Also, the growth in assay [7] was 102%; in assay [8], 100%; in [9] it was 115%; in assay [10], 114%; in [11], 101%; in [12] it was 108%. Moreover, the growth in [13] is 110%; in [14], 114%; in assay [15] it was 110%; in assay [16], 98.6%; in assay [17] it was 99.7%; in [19], 99%. Moreover, in [18], the growth is 112%.

For `O=Cc1nc2ccccc2[nH]1`, the growth is 97.9% in assay [1]; 110% in [2]; 90.1% in assay [3]; 109% in assay [4]; 86.1% in [5]; 84.8% in assay [6]. Moreover, the growth in assay [7] is 84.5%; in [8], 101%; in [9] it was 106%; in assay [10], 105%; in assay [11] it was 97.6%; in [12], 104%. Moreover, the growth in assay [13] is 94.9%; in assay [14], 112%; in assay [15], 104%; in assay [16], 101%; in [17], 97.5%; in assay [18], 90.9%.

Consider `O=C1CCCC=CC[C@H]2C=C(Cl)C(=O)C2=CC[C@H](CCCCC(F)(F)F)OC(=O)CCCC=CC[C@H]2C=C(Cl)C(=O)C2=CC[C@H](CCCCC(F)(F)F)OC(=O)CCCC=CC[C@H]2C=C(Cl)C(=O)C2=CC[C@H](CCCCC(F)(F)F)O1`, for which the growth was 65.2% [6.25 µM] in [1]; 99.1% [6.25 µM] in assay [2]; 85.9% [6.25 µM] in [3]; 89.6% [6.25 µM] in assay [4]; 126% [6.25 µM] in [5]; 34.4% [6.25 µM] in assay [6]. The growth is 93.7% [6.25 µM] in assay [7]; 108% [6.25 µM] in assay [8]; 80% [6.25 µM] in [9]; 62.4% [6.25 µM] in assay [10]; 32.1% [6.25 µM] in [11]; 106% [6.25 µM] in assay [12]. The growth in assay [13] is 51.5% [6.25 µM]; in [14] it was 86% [6.25 µM]; in assay [15], 82.8% [6.25 µM]; in [16], 107% [6.25 µM]; in [17], 93% [6.25 µM]; in assay [19] it was 79.3% [6.25 µM]. Also, the growth in assay [18] is 59.5% [6.25 µM].

With `c1ccc(CN2C(c3ccccc3)=Nc3ccccc3C2c2c[nH]c3ccccc23)cc1` (centres undefined), the growth in assay [1] is 27.4%; in assay [2] it was 60.6%; in assay [3], 47.1%; in [5], -2.7% (active); in assay [6], 51.7%; in assay [7] it was 65.5%. Further, the growth in assay [8] is 46.7%; in [9], 18.3%; in [10], 85.4%; in assay [11], 4.88% (active); in assay [12], 55.1%; in [13], 26.7%. For the same compound, the growth was 42.9% in [14]; 71.2% in assay [15]; 45.6% in assay [16]; 58.1% in assay [17]; 28.9% in assay [18].

Consider `Cn1cc(-c2nc(-c3c[nH]c4ncccc34)cs2)c2cc(Cl)ccc21`, for which the growth in assay [1] was 69.5%; in assay [2], 47.8%; in assay [3] it was 86%; in assay [4], 47%; in assay [5], 40.4%; in assay [6], 52.2%. Besides, the growth was 43% in assay [7]; 46.2% in [8]; 80.2% in [9]; 54.4% in assay [10]; 9.43% (active) in [11]; 55.3% in assay [13]. In addition, the growth in [14] was 63.4%; in [15], 65.4%; in assay [16] it was 24.4%; in assay [17], 71.7%; in assay [19], 56%; in [18], 42.2%.

As for `CCCCCCCC(=O)SCC/C=C/[C@@H]1CC(=O)NCc2cccc(n2)CN(Cc2ccc3ccccc3c2)CC(=O)N[C@@H](C(C)C)C(=O)O1`, the growth in [1] is 45.7%; in assay [2], 40%; in assay [3], 24%; in assay [4], 27.6%; in assay [5], 18.2%; in [6], 66.1%. Further, the growth was 35.3% in [7]; 72.1% in assay [8]; 33.7% in assay [9]; 51.4% in assay [10]; 13.8% in assay [11]; 8.13% (active) in assay [12]. Further, the growth in assay [13] is 27.3%; in [14], 20.3%; in assay [15], 61.1%; in [16], 9.4% (active); in assay [17], 59.1%; in [18], 28.4%.

`CCN1CCN(C(=O)[C@@]2(C)CC[C@]3(C)CC[C@]4(C)C(=CC(=O)[C@@H]5[C@@]6(C)CC[C@H](OCCC#N)C(C)(C)[C@@H]6CC[C@]54C)[C@@H]3C2)CC1`: the growth in assay [1] is 87.9%; in assay [2], 106%; in assay [3], 100%; in [4], 99.9%; in [5], 70.8%; in assay [6] it was 95.4%. The growth in assay [7] was 84.1%; in [8], 51%; in assay [9], 95.7%; in assay [10], 97%; in assay [11], 31.8%; in assay [12] it was 65.3%. Also, the growth in [13] was 97.5%; in assay [14], 85%; in [15], 90.4%; in [16], 84%; in [17], 80.4%; in assay [19] it was 88.4%. Moreover, in assay [18], the growth was 96%.

As for `COc1ccc(C(=O)/C=C/c2cc(-c3cc(OC)c(OC)c(OC)c3)n[nH]2)cc1OC`, the growth in [1] is 71.2%; in [2], -42.4% (active); in assay [3], -56.6% (active); in assay [4], -17.4% (active); in assay [5] it was 42.8%; in assay [6] it was -78.5% (active). Besides, the growth was 31.3% in assay [7]; -34.7% (active) in assay [8]; -65.7% (active) in [9]; 1.8% (active) in [10]; 3.36% (active) in assay [11]; -75.5% (active) in assay [12]. Also, the growth was -4.03% (active) in assay [13]; -78.8% (active) in assay [14]; -20.1% (active) in [15]; -96.2% (active) in [17]; 24.6% in assay [19]; -7.08% (active) in assay [18].

For the compound `Cn1cnc2c1c(=O)n(CCC(=O)Nc1ccc(F)cc1)c(=O)n2C`, the growth in assay [1] is 95.8%; in [3], 100%; in assay [4] it was 108%; in assay [5], 96.4%; in [6], 87.3%; in assay [7] it was 89.1%. In addition, the growth in assay [8] is 94.8%; in assay [9], 104%; in [10], 103%; in assay [11] it was 108%; in assay [12], 97.1%; in assay [13] it was 101%. The growth was 116% in assay [14]; 105% in [15]; 102% in assay [16]; 101% in assay [17]; 101% in [18].
